High-throughput results (PubChem BioAssay)
Epigenetic mod: epigenetic modulators derepressing GFP locus in mouse cells; actives 0.09% (n = 68,000); Potency, µM (highest dose often 46.1 µM), for the others: top-dose GFP derepression (activation); mouse C127i GFP locus derepression, cytometry, 30 h; also: % of control where 0% means no effect
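Read-out is the number of GFP-positive cells, scored as fluorescent objects 20 to 120 um wide, reflecting derepression of a silenced CMV-GFP reporter in murine C127i cells after 30 h compound exposure at 37 C.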
TSHR ag: activates the human thyroid stimulating hormone receptor. P16473. actives 0.48% (n = 73,000). HEK293-CNG-TSHR cells (CNG channel as cAMP sensor), membrane potential dye, cAMP. Potency, µM (titrated, usually from 57.1 µM), without a hit: top-dose activation, most hits filed as activators; active = well fitted activation curve with a large enough effect in the main read-out, with a control signal flat, not every such curve was filed as active; inconclusive = small, poorly fitted or top-dose-only effect, or a change in a side signal; inactive = no such curve, though single readings can be large or run the other way; % of control where 0% means no effect;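 also: the control signal comes from parental cells without the receptor; potency is read from the fitted curve at half-maximal effect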
Target sequence (P16473 whole entry, looked up): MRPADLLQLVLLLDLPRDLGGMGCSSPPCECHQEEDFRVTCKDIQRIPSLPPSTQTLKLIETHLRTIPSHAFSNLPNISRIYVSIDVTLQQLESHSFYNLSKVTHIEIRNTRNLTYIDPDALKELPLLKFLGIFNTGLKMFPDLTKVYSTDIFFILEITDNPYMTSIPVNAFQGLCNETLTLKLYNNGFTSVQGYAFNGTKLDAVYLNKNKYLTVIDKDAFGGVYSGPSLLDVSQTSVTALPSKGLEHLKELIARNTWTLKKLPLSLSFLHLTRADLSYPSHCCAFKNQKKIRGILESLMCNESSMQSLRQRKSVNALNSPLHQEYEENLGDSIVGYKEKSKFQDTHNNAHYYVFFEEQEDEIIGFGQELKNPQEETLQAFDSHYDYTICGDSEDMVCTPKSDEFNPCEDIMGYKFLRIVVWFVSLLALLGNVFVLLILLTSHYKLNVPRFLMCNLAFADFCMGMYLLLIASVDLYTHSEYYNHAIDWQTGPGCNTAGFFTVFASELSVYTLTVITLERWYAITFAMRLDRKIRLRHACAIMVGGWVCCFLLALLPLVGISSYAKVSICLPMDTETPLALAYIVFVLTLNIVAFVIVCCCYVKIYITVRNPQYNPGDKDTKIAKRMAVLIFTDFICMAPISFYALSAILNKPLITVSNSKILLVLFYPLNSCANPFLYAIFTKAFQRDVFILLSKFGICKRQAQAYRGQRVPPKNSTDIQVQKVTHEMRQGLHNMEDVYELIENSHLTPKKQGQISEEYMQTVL
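cAMP rise detected as CNG-channel membrane depolarization by fluorescent dye (emission 590 nm), 30 min after compound, following 60 min dye loading containing 100 uM RO 20-1724 at room temperature. Cells: TSHR/CNG HEK 293, with parental CNG HEK 293 as control.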
HEK293 cAMP ctrl: counter-screen for TSHR agonists: cAMP increase in parental HEK293; parental HEK293 CNG cAMP sensor, membrane potential fluorescence; Potency, µM (top dose mostly 57.1 µM), for inactives: at the top dose activation, usual class: activators; actives 2.5% (n = 73,000); AID 938; also: potency is read from the fitted curve at half-maximal effect; % of control where 0% means no effect; nearly all actives have a fitted effect of over 55% in size
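Parental HEK 293 cells stably expressing a modified CNG channel (no TSHR) report cAMP rise as membrane depolarization. Membrane potential dye with 100 uM RO 20-1724 was loaded for 60 min at room temperature, then compound added for 30 min; fluorescence read at 590 nm.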
HBB splicing: hemoglobin beta splicing modulation | Potency, µM (titrated, usually from 46.1 µM), for the others: top-dose activation, hits mostly activators | HBB splicing reporter cell assay, activation; EGFP reporter with mutant IVS2-654 intron; response scale: normalised to 500 nM splice-correcting PNA | actives 0.06% (n = 65,000) | AID 925; also: potency is read from the fitted curve at half-maximal effect; 0% is about no effect
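Compounds were applied for 2 days to HeLa EGFP-654 cells, 500/well in Optimem with 2% FCS. The reporter's EGFP is disrupted by mis-splicing of beta-globin intron IVS2-654. Readout: summed well GFP fluorescence from 488 nm laser scanning; reference was 500 nM antisense […] 654 PNA.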
UbGFP stabilizer: inhibits proteasome, raising ubiquitin-GFP reporter fluorescence. Ubiquitin-GFP reporter cells, proteasome inhibition, GFP fluorescence; response scale: untreated = 0%, 10 µM MG-132 = 100%. Potency, µM (series often up to 45.9 µM), without a hit: top-dose activation (GFP accumulation), most hits filed as activators. 67,000 tested, under 10 active; active = well fitted activation curve with a large enough effect, not every such curve was filed as active; inconclusive = small, poorly fitted or top-dose-only effect, or another doubt; inactive = no such curve, though single readings can be large or run the other way; also: potency is read from the fitted curve at half-maximal effect
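Reporter cells (U2OS, ubiquitin-G76V-GFP fusion) are plated overnight, then treated 4 hr at 37 °C with compound titrations from 46 uM down to 2.9 nM. Activity is scaled against untreated cells and 10 uM MG-132.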
* marks the source's active call; other numbers are inactive results; ? = inconclusive; · = no result shown; [ ] = another dose, or the depositor's remark. Compounds with a hit are over-represented: about 3% of the library has one in this group of screens. Unless noted, calls follow the shape of the dose curve; as a rule, active = well fitted curve in the direction sought with a large enough effect; inconclusive = small, poorly fitted or top-dose-only effect, or another doubt; inactive = no such curve, though single readings can be large; an effect the other way counts as inactive or inconclusive.

SMILES	Epigenetic mod	TSHR ag	HEK293 cAMP ctrl	HBB splicing	UbGFP stabilizer
CCCC/C=C/C(NC(=O)c1ccc(C(=O)OC)cc1)c1ccccc1 (stereo not given)	·	?	25µM*	0%	·
CC(C)c1cccc2nc3c(c([Si](C)(C)C(C)(C)C)c12)Cn1c-3cccc1=O	·	14%	19%	2%	·
O=C1CCCC=C1[C@@H](O)C1CCCCC1	·	-2%[11.4 µM]	-1%[11.4 µM]	1%[9.22 µM]	·
COc1ccc2nc(-c3ccccc3)[nH]c2c1	2%	?	?	0%	4%
NC(=O)CCCCC(N)=O	·	1%	7%	1%	·
CSc1nnc2c3ccccc3n(CCc3ccccc3)c2n1	-2%	?	4µM*	-4%[0.0738 µM]	7%[9.17 µM]
Cc1ccccc1CS(=O)(=O)Cc1ccc(C(=O)NCCCN2CCOCC2)o1	2%	-1%[11.4 µM]	-2%	0%	24%
COc1cccc(-c2noc(C3CCCN(C(=O)Cc4ccccc4)C3)n2)c1 (stereo not given)	-1%	?	?	1%	1%
Cc1cc(C)nc(-n2nc(C)cc2NC(=O)CN2CCCC(C)C2)n1 (stereo not given)	-1%	?	?	-1%	4%
O=C1c2ccccc2NC2CCCCCN12 (stereo not given)	2%	7%	5%	0%	2%
CCCN1C[C@@H](CSC)C[C@H]2c3cccc4[nH]cc(c34)C[C@@H]21	0%	-20%	11%	-1%	0%
CCN(CC)CCCNC(=O)c1ccc(Cc2nc3ccccc3[nH]2)cc1	·	-4%	-19%	·	·
CCCCC[C@H](CC(=O)NO)C(=O)N[C@@H](C(=O)N1CCC[C@H]1CO)C(C)C	-1%	5%	11%	0%	-2%
COC(=O)c1ccccc1NC(=O)c1cnn2c(C(F)F)cc(C3CC3)nc12	9%	?	16µM*	-2%	7%
CCOC(=O)c1cnn(-c2nc(-c3ccccc3)nc3c2COC(C)(C)C3)c1N	0%	25µM*	21%	2%	-7%
CCCCn1c(NC(=O)c2ccccc2Cl)c(C#N)c2nc3ccccc3nc21	-4%	-4%	4%	25%[57.5 µM]	-6%
Cn1cccc1C(=O)N1CCC[C@@]2(CCN(c3ccncc3)C2)C1	-2%[9.22 µM]	?	5µM*	3%	-7%
COC(=O)[C@@]1(Cc2ccccc2)[C@H]2c3cc(C(=O)N(C)C)n(CCO)c3C[C@H]2CN1C(=O)c1ccccc1	·	4%	19%	1%	·
CNc1ncnc2ccc(-c3ccccc3C)cc12	-3%[9.22 µM]	?	2µM*	-1%	-1%
C=CCn1c(SCC(=O)Nc2cc(C)ccc2OC)nnc1-c1ccco1	2%	8%	10%	3%[0.369 µM]	2%
COCCNC(=O)[C@H](C)[C@@H]1C[C@@]1(C)[C@@H](NC(=O)OCc1ccccc1)c1ccccc1	·	3%	5%	0%	·
Cc1ccccc1Cn1c(-c2cncs2)nc2ccccc21	-2%	?	32µM*	·	2%
CC(=O)OC[C@H]1O[C@@H](O/N=C(\C)CCN2CCCc3nc(C)c(C)cc32)[C@H](OC(C)=O)[C@@H](OC(C)=O)[C@H]1OC(C)=O	·	-2%[11.4 µM]	-2%[11.4 µM]	3%[9.22 µM]	·
CCOC(=O)C1CCCN(CC(=O)NC2=Nc3ccccc3N=C(C)C2c2ccccc2)C1 (stereo not given)	-2%	25µM*	30%	0%	-12%
COc1ccc(-c2nnc(SCC(=O)N(Cc3ccccc3)C(C)(C)C)o2)cc1OC	1%	?	32µM*	·	4%
SMILES	Epigenetic mod	TSHR ag	HEK293 cAMP ctrl	HBB splicing	UbGFP stabilizer
CC(=O)OC[C@@H]1O[C@@H](O/N=C2/C[C@@H](O)[C@@H](O)[C@@H]3[C@@H]4C(=O)N(c5cccc(Oc6ccccc6)c5)C(=O)[C@H]4CC[C@H]23)[C@H](OC(C)=O)[C@H](OC(C)=O)[C@@H]1OC(C)=O	·	7%[11.4 µM]	-6%[11.4 µM]	0%[9.22 µM]	·
Clc1c(CSc2nc3ccccc3o2)nc2sccn12	2%	?	32µM*	0%	0%
CCC(=O)Nc1nonc1-c1nc2ccccc2n1Cc1ccccc1	0%	?	20µM*	0%	0%
CC(C)CO/N=C1/C[C@@H](O)[C@@H](O)[C@@H]2[C@@H]3C(=O)N(C(C)(C)C)C(=O)[C@H]3CC[C@H]12	·	2%[11.4 µM]	-2%[11.4 µM]	2%[9.22 µM]	·
Cc1ccccc1CNc1ncnc2c1ncn2[C@@H]1O[C@@H](CO)[C@H](O)[C@@H]1O	2%	?	7.9µM*	1%	-2%
CN(C)c1ccc(N=NS(=O)(=O)O)cc1	·	?	10µM*	-1%	·
C[C@@H](C(=O)NCCF)[C@H]1C[C@]1(C)[C@H](NC(=O)OCc1ccccc1)c1ccccc1	·	?	16µM*	2%	·
Cc1ccc(-c2cc(C(=O)N3CCOCC3)c3ccccc3n2)cc1	-3%	25µM*	6%	-1%	-9%
CCOCC(=O)Nc1c(C(=O)Nc2ccccc2OC)oc2ccccc12	2%	?	25µM*	-1%	7%
COC(=O)c1ccccc1NC(=O)CN1CCN(C23CC4CC(CC(C4)C2)C3)CC1	-3%	?	7.9µM*	2%	3%
CCN(CC)S(=O)(=O)c1ccc(NC2CCCc3ccccc32)nc1 (stereo not given)	0%	?	25µM*	-2%	0%
CC(NC(=O)c1cc(-c2ccc(O)cc2)on1)c1ccccc1 (stereo not given)	7%	·	15%	-1%	9%
CC(C)OC(=O)CSc1nnc(Cc2ccccc2)n1Cc1ccco1	-3%	?	5µM*	·	-2%
CCOC(=O)c1cc2cc(OC)ccc2[nH]1	6%[20.6 µM]	·	·	·	·
CCOc1ccc(S(=O)(=O)n2c(C)nc3ccccc32)cc1	·	9%	13%	-2%	-14%
N#CCSc1nnc(Cc2cccc3ccccc23)n1C1CCCCC1	1%	?	16µM*	-3%	-3%
C1CCN(c2nc3nonc3nc2N2CCCCC2)CC1	-2%	?	?	0%[9.22 µM]	12%
COc1ccc(-c2cc(C(=O)N3CCOCC3)c3cc(C)ccc3n2)cc1	0%	0%	4%	0%	-1%
O=C(COC(=O)c1ccccc1F)c1ccc(-n2nncc2-c2ccco2)cc1	-1%	?	25µM*	0%[57.5 µM]	-4%
Cc1nnsc1NC(=O)OCC(C)C	0%	?	13µM*	-2%	0%
CC(C)C(c1nnnn1Cc1ccco1)N1CCN(C2CCCC2)CC1 (stereo not given)	5%	?	?	-2%	-4%
